# D2 PAM-1 = human D2 receptor positive allosteric modulation; DiscoveRx D2 beta-arrestin cells, luminescence, 90 min; 100% = 57 uM dopamine signal; potentiation, % (no concentration beside the values); AID 624464; 0.23% of 360,000 active; P14416; in the data active = potentiation above about 50%; inconclusive = mostly about 30% to 49%
# Target sequence (P14416 whole entry, looked up): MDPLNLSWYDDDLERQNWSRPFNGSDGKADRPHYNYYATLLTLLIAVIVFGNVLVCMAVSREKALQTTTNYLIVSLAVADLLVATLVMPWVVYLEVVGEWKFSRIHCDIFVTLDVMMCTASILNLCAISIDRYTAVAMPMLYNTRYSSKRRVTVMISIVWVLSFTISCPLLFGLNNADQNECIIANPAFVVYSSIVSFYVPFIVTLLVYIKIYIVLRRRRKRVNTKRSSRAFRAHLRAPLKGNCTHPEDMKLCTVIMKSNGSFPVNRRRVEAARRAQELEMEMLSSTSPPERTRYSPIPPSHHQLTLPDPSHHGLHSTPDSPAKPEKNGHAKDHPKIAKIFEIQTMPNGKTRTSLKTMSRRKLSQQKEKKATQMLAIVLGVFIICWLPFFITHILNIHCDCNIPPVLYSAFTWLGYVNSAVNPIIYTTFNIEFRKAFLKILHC
#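 D2 cells co-treated with compound plus 50 nM dopamine (EC20) for 90 min at 37 deg C to detect potentiation. Beta-arrestin recruitment was read as enzyme-fragment luminescence after 1 h at ambient temperature. Full response was set by 57 uM dopamine.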
# D2 antagonist = antagonizes the human D2 dopamine receptor; 2% of 340,000 active; inhibition, % at 10 µM; P14416; AID 485344; HEK293 TREx D2 cells, calcium flux, dopamine EC80; in the data active = inhibition above about 30%; inactive = below that, where a call was filed; note: 0% is about no effect
#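 Dopamine at EC80 is the agonist stimulus; test compounds precede it by 180 s. Calcium flux read kinetically in a force-coupled, inducible HEK293 T-REx D2 cell line.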
# D2 PAM-2 = D2 dopamine receptor (human) potentiation; 0.34% of 340,000 active; HEK293 T-REx D2, calcium flux, EC20 dopamine potentiation; potentiation, % at 10 µM; P14416; AID 485347;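 active = potentiation over 3 SD above the plate norm, cut at about 30% in these data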; note: 0% is about no effect
#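 Using a no-wash calcium dye in inducible, force-coupled HEK293 Trex cells expressing D2, we tracked fluorescence each second for 180 s after compound, then for 180 s after EC20 dopamine to detect augmented signalling.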
# D2 ag-1 = human D2 receptor agonism in beta-arrestin assay. P14416. DiscoveRx PathHunter D2 beta-arrestin, luminescence, 90 min; 100% = 57 uM dopamine signal. activation, % (test concentration not listed). 0.084% of 360,000 active. AID 624465; in the data active = activation above about 40%; inconclusive = between about 15% and that limit
#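 Agonist mode: compounds alone added to overnight-plated D2 PathHunter cells for 90 min at 37 C, with 57 uM final dopamine (EC100) defining full response. Beta-arrestin recruitment detected by chemiluminescent reagent, read after 1 h at ambient temperature.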
# D2 ag-2 = activates the human D2 dopamine receptor; P14416; HEK293 T-REx D2 cells, calcium flux agonist mode; activation, % at 2 µM; 0.53% of 340,000 active; AID 485358;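 active = activation over 3 SD above normal in the single-dose calcium agonist read, cut at about 30% in these data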; note: 0% is about no effect
#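 Tetracycline-induced HEK293 T-REx cells with force-coupled D2 receptor, plated overnight at 30 C, loaded with no-wash calcium dye. After a 10 s baseline, compound was pin-added and calcium flux read kinetically for 180 s; calcium rises flagged agonists.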
# Active calls of the source: *; ? = inconclusive; · = not tested or not shown. Sampled rows, rich in hits. Any-hit rate of the full collection: about 2.4%.
SMILES,D2 PAM-1,D2 antagonist,D2 PAM-2,D2 ag-1,D2 ag-2
NC(=O)CCCCC(=O)OCCCc1cccs1,-0.7,0.0,31.3*,3.2,-0.8
CCN(CC)C(=O)C1=C(C)N(Cc2ccc(OC)cc2)C(=O)C(CC(=O)NCCCN(C)C)C1 (stereo not given),·,·,·,2.7,·
COc1cc(NC(=O)Cc2c(C(=O)O)n(C)c3ccccc23)cc(OC)c1OC,-4.1,·,·,5.0,·
CCCCNC(=O)c1cc2c(C)cc(C)cc2[nH]1,-23.1,34.1*,-24.2,-2.5,-2.0
CCN(C(=O)C1CCN(S(=O)(=O)c2ccc3c(c2)oc(=O)n3C)CC1)c1cccc(C)c1,-1.2,38.9*,3.8,-3.2,0.2
CC(NC(=O)c1cccs1)C(c1cccs1)N1CCN(Cc2ccccc2)CC1 (stereo not given),-29.6,-7.3,1.0,-0.6,-0.7
Cc1ccc(S(=O)(=O)N(C)C)cc1NC(=S)NC12CC3CC(CC(C3)C1)C2,-8.2,77.8*,-24.1,-3.3,0.2
O=C(Cn1cnc2c(nnn2-c2ccccc2)c1=O)NCCc1ccccc1,-3.3,-0.6,55.5*,-2.0,-0.3
CC(C)C(=O)NCCSc1c[nH]c2ccccc12,-3.0,31.1*,6.7,-1.3,0.3
COc1ccc(S(=O)(=O)n2nc(-c3ccco3)nc2NCc2ccc(C(C)C)cc2)cc1,·,·,-8.9,·,2.1
O=C(O)CCS(=O)(=O)c1ccccc1Cl,-9.8,38.8*,16.2,-4.9,0.6
Cc1cc(C(=O)OCC(=O)NNC(=O)c2cccs2)ccc1[N+](=O)[O-],-1.6,-11.7,11.5,1.9,0.5
Cc1ccc(NC2=C/C(=N/S(=O)(=O)c3cccs3)c3ccccc3C2=O)cc1C,76.4*,-6.0,-0.4,?,0.7
O=S1(=O)C[C@H](N2CCOCC2)[C@@H](COCc2ccccc2)N1,-4.6,·,·,-4.0,·
COc1ccc(CCN2C(=O)CC(N3CCN(S(=O)(=O)c4ccccc4)CC3)C2=O)cc1 (stereo not given),-26.5,8.2,30.9*,0.2,-0.2
CC1=C(C(=O)Nc2ccc(C)cc2C)C(c2ccc([N+](=O)[O-])cc2)n2ncc(C(=O)Nc3ccc(F)cc3)c2N1 (stereo not given),·,·,5.5,·,·
CC(SC1=Nc2ccccc2C2CC=NN12)C(=O)NC1(C#N)CCCCC1 (stereo not given),-27.4,5.3,-28.9,-8.5,44.2*
O=C(c1ccc2c(c1)[nH]c(=S)n1c3ccccc3nc21)N1CCN(c2ncccn2)CC1,-4.9,-28.3,15.5,-4.3,-2.0
CCOC(=O)C1CCN(C(=O)Cn2c(=O)cc(C)c3c(C)nn(C)c32)CC1,·,·,7.0,·,-0.1
OCC1(Cc2ccccc2)CCCN(Cc2ccc(-c3ccco3)cc2)C1 (stereo not given),-28.9,54.2*,-20.1,-5.9,-1.9
Cc1nc2sccn2c(=O)c1CCN1CCC(=C(c2ccccc2)c2ccc(F)cc2)CC1,·,73.5*,-25.1,·,2.0
Cc1ccc(C(=O)N2CCN(c3ccc(C(F)(F)F)cn3)CC2)o1,-8.9,·,·,-1.0,·
COc1cc(/C=C/C(=O)c2ccc3c(c2)OCO3)cc(Cl)c1O,-8.1,34.8*,-4.9,-6.4,78.3*
CC1CCCN(CCCNC(=O)c2cn(C)c3ccc(S(=O)(=O)N(C)C4CCCCC4)cc3c2=O)C1 (stereo not given),-17.2,36.5*,-14.5,-1.2,0.4
O=c1[nH]c(/C=C/c2cccc3ccccc23)nc2ccccc12,-12.6,3.2,-0.3,-4.4,-0.6
SMILES,D2 PAM-1,D2 antagonist,D2 PAM-2,D2 ag-1,D2 ag-2
Cn1c(SCC(=O)Nc2ccc3c(c2)CCC3)nnc1C1CC1,-16.2,-9.1,-10.9,-1.9,-0.4
C=C(C)COc1ccc(-c2[nH]ncc2-c2ccc(OC)cc2)c(O)c1,-4.9,-14.1,8.9,1.5,·
O=C(c1c[nH]c2ccccc12)N1CCOCC1,-8.3,-10.0,8.2,-6.1,1.7
COc1ccc(N2CCN(C(=O)c3cc(S(=O)(=O)N4CCCCCC4)ccc3OC)CC2)cc1,-20.9,39.8*,-9.2,-2.0,0.4
COc1cc(/C=N/NC(=S)Nc2cccc(S(=O)(=O)N(C)C)c2)cc(OC)c1O,9.5,-7.1,39.7*,5.9,-1.7
O=C(Cn1c(=O)nc(-c2ccccc2)c2cc(Cl)ccc21)N1CCN(c2ccccc2F)CC1,·,·,6.1,·,1.5
Cc1cc(NC(=O)CCC(=O)N(Cc2ccco2)C2(C(=O)NC3CCCC3)CCC(C)CC2)no1 (stereo not given),-12.1,-0.2,4.3,-0.8,-0.3
COc1ccc(CNc2oc(/C=C/c3cccc(OC)c3)nc2C#N)cc1,·,·,0.2,·,-1.2
Cc1cccc(C(=O)Nc2ccc(O)c3c(=O)cc(-c4ccccc4Cl)oc23)c1,-6.7,30.9*,-3.2,-6.0,0.4
CCc1ccc(S(=O)(=O)c2cn(Cc3ccccc3F)c3cc(OC)c(OC)cc3c2=O)cc1,·,·,8.2,·,1.3
O=C(NCc1ccccc1)c1cc(C2COCCN2C(=O)C/C=C/c2ccccc2)on1 (stereo not given),-3.1,·,·,4.9,·
CS(=O)(=O)N1CCCC(C(=O)NCCCN2CCN(Cc3ccccc3)CC2)C1 (stereo not given),-17.5,0.7,2.3,-2.4,-0.6
O=C(Cc1cccc(NC(=O)C2CCCN(C(=O)C3CCCC3)C2)c1)Nc1cccc(C(=O)N2CCCCC2)c1 (stereo not given),1.6,·,·,-1.5,·
C[C@@H]1CN([C@H](C)CO)C(=O)CCCn2nncc2CO[C@@H]1CN(C)S(=O)(=O)c1ccc(-n2cccn2)cc1,·,·,·,0.4,·
CC(C)[C@H](Nc1ccc(S(=O)(=O)N2CCOCC2)cc1[N+](=O)[O-])C(=O)OCC(N)=O,-1.1,-0.3,-1.2,0.8,-0.2
CCOc1ccc(CN2CCCC(CO)(Cc3ccc(F)cc3)C2)cc1 (stereo not given),-21.3,68.1*,-17.7,-0.9,0.5
CN(C)CCCN1c2ccccc2CCc2ccc(Cl)cc21,-23.3,89.1*,-29.5,0.9,2.0
CN(C)CC/C=C1/c2ccccc2Sc2ccc(Cl)cc21,-35.7,102.5*,-25.7,-6.0,-0.8
COC(=O)c1ccc(OC)c(CN2CCCN(Cc3ccc(C)cc3)S2(=O)=O)c1,·,·,-0.7,·,0.4
C=CCN1C(=O)/C(=C/c2ccc(OC(C)=O)c(OCC)c2[N+](=O)[O-])SC1=S,5.1,30.3*,10.0,2.8,8.6
Cc1ccc(-c2ccc(CCC(=O)O)n2C(C)C)cc1,-7.3,32.6*,15.5,-1.5,-0.1
COc1ccc(Cl)cc1NC(=O)CN1C(=O)NC(Cc2c[nH]c3ccccc23)C1=O (stereo not given),1.4,·,·,-3.9,·
Cc1c(C(Nc2ccccn2)c2ccc(Cl)cc2)c(=O)n(-c2ccccc2)n1C (stereo not given),7.2,-0.3,25.5,0.5,0.3
CCCn1c2ccccc2c2cnn(CC(=O)NC3CCCCC3)c(=O)c21,-9.3,3.1,-2.4,-0.8,0.6
O=C(O)c1ccccc1-c1ccc(/C=C/c2cc(C(F)(F)F)[nH]c(=O)n2)o1,-0.3,16.0,2.3,-2.6,45.2*
O=C(CSc1ccc(Br)cc1)NCC(c1ccco1)N1CCCCC1 (stereo not given),3.1,38.9*,0.2,-4.3,0.3
CCOC(=O)c1[nH]c2ccccc2c1NC(=O)c1cc(OC)c(OC)c(OC)c1,-3.7,·,·,-1.0,·
